# High-throughput results: PubChem BioAssay, National Center for Advancing Translational Sciences (NCATS)
# PI5P4Ka inh – qHTS for Inhibitors of phosphatidylinositol 5-phosphate 4-kinase (PI5P4K). Phosphatidylinositol 5-phosphate 4-kinase type-2 alpha (Homo sapiens), P48426. PI5P4Kalpha enzyme, ADP-Glo luminescence, 60 min; hits give low values. max response, %. 330,000 tested, 1.2% active; active means max response of -50% or lower; inconclusive means between -30% and -50%; inactive means -30% or higher; further: value at the top dose of about 77 µM; on the % scale 0 is the no-effect control and ±100 the full control effect
#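 Luminescence from ADP-Glo served as readout of PI5P4Kalpha activity in a qHTS format. Reaction: enzyme, substrate, compound, ATP at 5 microM final, 60 min at RT.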
# Pol beta inh – qHTS Assay for Inhibitors of DNA Polymerase Beta; Pol beta primer extension/strand displacement, fluorescence kinetic; Potency, µM (series often up to 114 µM), for inactives: at the highest dose activity change, negative = inhibition, actives largely listed as inhibitors; 340,000 tested, 1.3% active; further: potency means the concentration at half of the fitted maximal effect; on the % scale 0 is the no-effect control and ±100 the full control effect
#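 Enzyme-only controls used 10 nM Pol beta; buffer lacking enzyme served as negative control. Compound preincubated 15 min, then 50 nM substrate added; 0 and 10 min reads at room temperature.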
# FEN1 inhibitor – qHTS Assay for the Inhibitors of Human Flap endonuclease 1 (FEN1). Potency, µM (highest dose often 114 µM), without a hit: at the highest dose activity change, negative = inhibition, most hits filed as inhibitors. P39748. 390,000 tested, 0.35% active. AID 588795, 2011. Recombinant FEN1 flap cleavage, fluorescence, 15 min; further: potency means the concentration at half of the fitted maximal effect; on the % scale 0 is the no-effect control and ±100 the full control effect; nearly all actives have a fitted effect of over 65% in size
#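 Quantitative HTS format: each compound was titrated, incubated with 10 nM nuclease for 15 min at room temperature, then challenged with flap substrate at 50 nM final. Signal change over 15 min gave concentration–effect curves.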
# POLK inh – qHTS for Inhibitors of Polymerase Kappa; DNA polymerase kappa (Homo sapiens), Q9UBT6; purified Pol kappa, fluorescent DNA synthesis assay, 10 min; Potency, µM (titrated, usually from 107 µM), for the others: at the top dose activity, negative = inhibition, most hits filed as inhibitors; 400,000 tested, 0.53% active; AID 588579, 2011; further: potency means the concentration at half of the fitted maximal effect; on the % scale 0 is the no-effect control and ±100 the full control effect
#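 50 nM final substrate added after 15 min RT preincubation of 10 nM Pol kappa with compound; fluorescence read at 0 and 10 min.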
# Pol iota inh – qHTS for Inhibitors of Polymerase Iota; AID 588590, 2011; Pol iota fluorescent replication assay, 10 min; DNA polymerase iota (Homo sapiens), Q9UNA4; 390,000 tested, 1% active; Potency, µM (top dose mostly 115 µM), for inactives: top-dose activity, negative = inhibition, most hits filed as inhibitors; further: potency means the concentration at half of the fitted maximal effect
#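 Fluorescent replication assay read twice, at 0 min and 10 min after adding 50 nM (final) substrate. Enzyme (10 nM) and compounds were first incubated 15 min at room temperature; enzyme-free buffer wells were negative controls.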
# Pol eta inh – qHTS for Inhibitors of Polymerase Eta; DNA polymerase eta (Homo sapiens), Q9Y253; recombinant Pol eta, fluorescent DNA replication assay; Potency, µM (top dose mostly 114 µM), for the others: at the top dose activity change, negative = inhibition, actives largely listed as inhibitors; 390,000 tested, 1.2% active; AID 588591, 2011; further: potency means the concentration at half of the fitted maximal effect; on the % scale 0 is the no-effect control and ±100 the full control effect
# Target sequence (Q9Y253 whole entry, looked up): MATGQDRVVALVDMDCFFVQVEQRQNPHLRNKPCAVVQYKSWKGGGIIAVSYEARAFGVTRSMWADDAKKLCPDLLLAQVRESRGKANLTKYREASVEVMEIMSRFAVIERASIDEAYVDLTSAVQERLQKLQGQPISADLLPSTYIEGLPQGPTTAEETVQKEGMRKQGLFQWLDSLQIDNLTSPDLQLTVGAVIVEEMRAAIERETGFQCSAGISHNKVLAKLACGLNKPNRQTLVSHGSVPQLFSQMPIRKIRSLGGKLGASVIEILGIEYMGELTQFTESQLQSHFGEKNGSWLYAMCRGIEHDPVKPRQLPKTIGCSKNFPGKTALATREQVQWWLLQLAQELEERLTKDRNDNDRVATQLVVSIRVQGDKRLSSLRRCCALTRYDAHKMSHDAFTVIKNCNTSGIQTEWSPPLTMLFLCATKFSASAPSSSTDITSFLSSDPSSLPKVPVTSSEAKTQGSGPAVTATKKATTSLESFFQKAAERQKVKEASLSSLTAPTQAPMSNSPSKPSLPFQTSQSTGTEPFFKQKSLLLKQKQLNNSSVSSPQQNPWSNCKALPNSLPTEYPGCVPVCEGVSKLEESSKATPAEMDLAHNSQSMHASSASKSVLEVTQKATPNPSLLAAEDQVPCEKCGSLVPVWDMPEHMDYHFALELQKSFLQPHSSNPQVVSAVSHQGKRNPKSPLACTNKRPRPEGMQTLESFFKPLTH
#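 Pol eta (10 nM) was preincubated with compounds for 15 min at room temperature, after which fluorescent replication substrate (50 nM final) was added to start the reaction. Fluorescence was read kinetically at 0 and 10 min.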
# An asterisk follows results filed as active; ? = inconclusive; . = no result given; ! = not confirmed by another sample. Shown are actives, neighbours in structure and some others; about 2.8% of the full set was active somewhere. Unless noted, the call rests on the fitted dose curve; in most records, active means well fitted curve in the direction sought with a large enough effect; inconclusive means small, poorly fitted or top-dose-only effect, or another doubt; inactive means no such curve, though single readings can be large; an effect the other way counts as inactive or inconclusive.
SMILES,PI5P4Ka inh,Pol beta inh,FEN1 inhibitor,POLK inh,Pol iota inh,Pol eta inh
O=C(COc1ccccc1C(=O)Nc1cccc(F)c1)Nc1ccc(Br)cc1,.,.,3%,0%,-10%,.
CN(C)S(=O)(=O)c1ccc(-c2csc(N/N=C/c3ccc(O)cc3)n2)cc1,-63*,6%,3%,-6%,?,-12%
O=C(CS(=O)(=O)c1ccccc1)Nc1ccc(Cl)cn1,-3,2%,5%,-8%,43%,-20%
O=C(O)/C(=C\c1ccccc1OC(F)F)c1ccc(-c2ccccc2)cc1,0,56µM*,2%,-30%,61%,-29%
Cc1ccccc1OCCCn1c(-c2ccc(Cl)cc2)nc2ccccc2c1=O,.,27%,13%,-5%,-11%,-2%
CC(=O)c1ccc(OC(=O)c2nc(-c3ccccc3)oc2C)cc1,?,50µM*,10%,-15%,?,?
O=C(O)c1ccc(S(=O)(=O)N2CCC(n3nnc4cc(C(F)(F)F)ccc43)CC2)cc1,-4,21%,1%,0%,110%,-19%
COC(=O)c1ccc(-n2nnc(-c3nsc(NC(=O)c4ccc(Cl)cc4)n3)c2C)cc1,.,56µM*,10%,-9%,?,-23%
Cc1ccc2c(nc3s/c(=C/c4cccs4)c(=O)n32)c1C,?,32µM*,0%,?,?,20µM*
O=C(COC(=O)C12CC3CC(CC(Cl)(C3)C1)C2)NCc1ccco1,.,.,1%,2%,17%,.
COc1cc(N)c2ncccc2c1Br,1,.,-19%,-27%,32µM*,-4%
C=CCN1c2ccccc2[C@]23C[C@@H](C(=O)OC)N(C(=O)c4cccs4)C2=NC(C(=O)OC)=C(C(=O)OC)[C@H]13,-52*,-21%,-1%,-14%,?,-8%
Cc1ccccc1OCc1nnc(SCC(=O)O)n1-c1ccccc1,?,-26%,20%,-18%,?,-3%
CC(=O)Nc1nc(-c2ccc(Cl)cc2)ns1,-12,1%,-4%,-8%,11%,-1%
O=C(NC12CC3CC(CC(C3)C1)C2)C1CCCN1C(=O)Nc1ccccc1 (centres undefined),-1,15%,-9%,-12%,103%,-16%
CCOC(=O)c1cc2c(=O)n3ccccc3nc2n(Cc2ccco2)c1=NC(=O)c1ccccc1OCC,-10,1%,0%,-4%,?,-8%
COc1cc(O)c(C(CC(=O)N2CCCC(C)C2)c2ccc3c(c2)OCO3)c(OC)c1 (centres undefined),2,-1%,-25%,6%,22%,-10%
O=C(O)c1ccc(-c2ccccc2C(F)(F)F)s1,.,.,.,-5%,.,.
O=C(CSc1nc(=O)n2cc(Cl)ccc2n1)NCCc1ccccc1,?,.,9%,-36%,?,25µM*
Cc1ccc(NC(=O)c2ccc3c(c2)OCO3)cc1S(=O)(=O)N1CCOCC1,-1,.,-19%,-12%,-14%,-7%
COC(=O)c1cc2sc(Cl)cc2n1CC(=O)Nc1cc(C)cc(C)c1,.,1%,-8%,-19%,1%,1%
COc1ccc(-c2cc(=O)c3cc(C)ccc3[nH]2)cc1,-2,4%,-6%,-11%,79µM*,9%
COc1c2c(c(C)c3c1C(=O)OC3)O[C@@]1(C)CC[C@@]3(O)C(C)(C)OC(=O)CC[C@]3(C)[C@H]1C2,-18,?,-8%,-37%,?,45µM*
CC(=O)Nc1ccc(C(=O)CSc2nnc(-c3ccccc3)n2-c2ccccc2)cc1,.,10µM*,15%,5%,?,-9%
O=C(O)Cc1ccccc1C(=O)O,.,0%,5%,-6%,8%,-19%
SMILES,PI5P4Ka inh,Pol beta inh,FEN1 inhibitor,POLK inh,Pol iota inh,Pol eta inh
COc1cccc(NC(=O)/C=C/c2ccco2)c1,-4,-8%,-1%,-12%,20%,-15%
O=C1NC[C@H](CCCCN2CCN(CC3CCCCC3)C(=O)C2=O)N(CC2CCCCC2)C1=O,-4,.,.,.,.,.
O=c1c2c3c(sc2nc2n1CCCCC2)CCC3,-20,32µM*,-10%,6%,11%,-12%
COc1ccc(CN2CC(=O)N(c3ccc(C)c(C)c3)C2=S)cc1OC,-87*,3%,?,?,-92%,-98%
N=c1c(S(=O)(=O)c2ccc(Cl)cc2)cc2c(=O)n3ccccc3nc2n1Cc1ccco1,-13,8.9µM*,1%,9%,?,?
CC(=O)Oc1ccc2occ(-c3ccccc3)c2c1,3,56µM*,5%,-10%,-14%,-10%
NS(=O)(=O)c1ccc(NC(=O)COC(=O)Cn2cnc3ccccc3c2=O)cc1,9,.,3%,-10%,-13%,-18%
CC1(C(=O)Nc2cccnc2)Cc2c(-c3cccc(C(F)(F)F)c3)ccnc2O1 (centres undefined),0,.,.,.,.,.
C=CCn1c(SCc2ccc(Br)cc2F)nc2cc(C(=O)O)ccc2c1=O,-61*,-15%,-7%,-2%,?,1%
CC1=Nc2ccccc2/C1=C/c1nc(-c2ccc(C)s2)oc1O,8,3%,22%,-2%,-2%,-2%
Cc1ccc(C)c(S(=O)(=O)N2CCN(C(=O)c3cccnc3)CC2)c1,8,28%,44%,8%,25%,-11%
CC(=O)n1cc(N(C(=O)CCl)c2ccc([N+](=O)[O-])cc2)c2ccccc21,0,-11%,-1%,-1%,?,40µM*
CCCCCCSc1ccc([C@H]2N[C@@](C)(C(=O)OC)[C@H]3C(=O)N(CC)C(=O)[C@@H]23)cc1,20,.,?,-12%,12%,-25%
Cc1ccc(NC2=C/C(=N/S(=O)(=O)c3cccs3)c3ccccc3C2=O)cc1C,-3,47%,0%,-19%,14%,-9%
O=C(CSc1ccc(-c2nc3ccccc3[nH]2)cn1)N1CCN(C(=O)c2ccco2)CC1,.,?,?,50µM*,16µM*,?
COc1ccccc1N=c1oc2cc(O)ccc2cc1C(N)=O,-71*,1%,-8%,-18%,19%,-15%
O=C(NCCCC1CCCC1)C1CCC(=O)N(Cc2ccc(Cl)cc2)C1 (centres undefined),3,-3%,-17%,-4%,13%,-3%
